# Assay results published in PubChem BioAssay (Tox21).
# Unmarked numbers belong to inactive results. Inconclusive results are not listed. Where a call stands in place of a potency, no number is given. Calls of active or inactive are those of the source. Unless noted, calls follow the shape of the dose curve; as a rule, active = well fitted curve in the direction sought with a large enough effect in the repeat runs; inconclusive = weak or mixed curves; inactive = no such curve, though single readings can be large; an effect the other way counts as inactive or inconclusive.
# Key:
# [1] = molecular target: Thyrotropin receptor (Homo sapiens) (UniProt P16473); assay: qHTS assay to identify small molecule agonists of the thyroid stimulating hormone receptor (TSHR) signaling pathway (AID 1224843; calls by dose curve; also: nearly all actives have a fitted effect of over 45% in size)
# Summary of the method: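 Compounds are titrated over 15 concentrations, in triplicate, onto TSHR-HEK293 cells seeded at 800/well. Plates sit 30 min at room temperature before cAMP-d2 and anti-cAMP cryptate are added; signal is read after a further hour.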
# [2] = qHTS assay to identify small molecule agonists of the hypoxia (HIF-1) signaling pathway - cell viability counter screen (AID 1224844; calls by dose curve; also: nearly all actives have a fitted effect of over 50% in size)
# Summary of the method: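 Same wells as the HIF-1 reporter screen; ME-180 cells carrying HRE-bla, 17 hr treatment at 37C; CellTiter-Glo luminescence read after 30 min at room temperature.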
# [3] = qHTS assay to identify small molecule agonists of H2AX (AID 1224845; active = well fitted activation curve with a large enough effect in the signal ratio in the repeat runs, not every such curve was filed as active; the % refers to the signal ratio)
# Summary of the method: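 Wild-type CHO-K1 cells plated overnight, then exposed 3 hr at 37C to compounds at 15 concentrations (0.76% DMSO). Lysed, then HTRF anti-pH2AX(S139)-cryptate/anti-H2AX-d2 detection after 24 hr at room temperature; emissions 665 and 620 nm.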
# [4] = qHTS assay to identify small molecule agonists of the hypoxia (HIF-1) signaling pathway (AID 1224846; active = well fitted activation curve with a large enough effect in the signal ratio in the repeat runs, not every such curve was filed as active; the % refers to the signal ratio)
# Summary of the method: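 In ME-180 cells bearing an HRE-bla construct, 17 h treatment with DMSO-dissolved compounds at 37C was followed by CCF4-AM loading to quantify reporter induction.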
# [5] = qHTS assay to identify small molecule agonists of H2AX - cell viability counter screen (AID 1224847; calls by dose curve; also: nearly all actives have a fitted effect of over 30% in size; also: potency is read from the fitted curve at half-maximal effect)
# Summary of the method: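 Cytotoxicity counter screen in wild-type CHO-K1 cells: a 3 hr compound treatment at 37C across 15 concentrations, followed by CellTiter-Glo luminescence to gauge viable cells.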
# [6] = qHTS assay to identify small molecule antagonists of the estrogen related receptor (ERR) signaling pathway from Tox21 library (AID 1224848); also: nearly all actives have a fitted effect of over 50% in size; also: potency is read from the fitted curve at half-maximal effect
# Summary of the method: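 First, 2,000 ERR cells per well were plated and held 6 h at 37 C/5% CO2. Next, compounds in DMSO were pinned in and left 18 h at 37 C. Finally, ONE-Glo was added and luminescence read after 30 min at room temperature.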
# [7] = qHTS assay to identify small molecule agonists of the estrogen related receptor (ERR) signaling pathway from Tox21 library (AID 1224849; calls by dose curve; also: nearly all actives have a fitted effect of over 15% in size); conditions: ERR reporter cell line, ONE-Glo luciferase, 18 h; at 92.4 µM (top of the series) unless noted
# Summary of the method: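 Reporter cells (ERR, NTP source) treated with Tox21 10K compounds 18 h, 37 C. Readout: ONE-Glo luminescence, 30 min RT.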
# [8] = qHTS RealTime-Glo MT Cell Viability Assay in HepG2 cells - 24 hour (AID 1224867); also: nearly all actives have a fitted effect of over 50% in size
# Summary of the method: (§1)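 Cells + NanoLuc/prosubstrate dispensed (600 cells/well) → 5 h at 37 C/5% CO2 → compounds in DMSO transferred → 40 h incubation at 37 C, luminescence read at 0, 8, 16, 24, 32, 40 h.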
# [9] = qHTS RealTime-Glo MT Cell Viability Assay in HEK293 cells - 32 hour (AID 1224868); also: top concentration of the series differs between compounds; nearly all actives have a fitted effect of over 50% in size
# Summary of the method: (§2)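 Tox21 10K qHTS, HEK293, 600 cells/well, RealTime-Glo reagent co-dispensed with cells; 5 h preincubation, compound by pintool, 37 C, luminescence at 0–40 h.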
# [10] = A CellTox Green Cytotoxicity Assay to monitor cytotoxicity in HEK293 cells - 0 hour (AID 1224869); also: nearly all actives have a fitted effect of over 50% in size
# Summary of the method: (§3)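 Homogeneous no-lysis format: HEK293 cell suspension mixed with CellTox Green reagent, seeded, incubated 5 h at 37 C/5% CO2, then dosed by pintool with compound in DMSO.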
# [11] = qHTS RealTime-Glo MT Cell Viability Assay in HepG2 cells - 40 hour (AID 1224870); also: nearly all actives have a fitted effect of over 50% in size
# Summary of the method: (§4)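 HepG2 cells mixed with RealTime-Glo MT reagents (NanoLuc plus cell-permeant prosubstrate) were seeded at 600 cells/well, incubated 5 h at 37 C/5% CO2, then pinned with compounds in DMSO; nonlytic luminescence tracked viability during 40 h treatment.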
# [12] = A CellTox Green Cytotoxicity Assay to monitor cytotoxicity in HEK293 cells - 40 hour (AID 1224871); also: nearly all actives have a fitted effect of over 45% in size
# Summary of the method: as §3
# [13] = qHTS RealTime-Glo MT Cell Viability Assay in HEK293 cells - 16 hour (AID 1224872)
# Summary of the method: as §2
# [14] = qHTS RealTime-Glo MT Cell Viability Assay in HepG2 cells - 8 hour (AID 1224873); also: nearly all actives have a fitted effect of over 55% in size
# Summary of the method: as §4
# [15] = A CellTox Green Cytotoxicity Assay to monitor cytotoxicity in HEK293 cells - 24 hour (AID 1224875); also: nearly all actives have a fitted effect of over 45% in size
# Summary of the method: as §3
# [16] = A CellTox Green Cytotoxicity Assay to monitor cytotoxicity in HepG2 cells - 16 hour (AID 1224876); also: nearly all actives have a fitted effect of over 45% in size
# Summary of the method: (§5)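 Fluorescent DNA-binding dye, 600 HepG2 cells/well, 5 h preincubation then compound in DMSO; same plates read at 0–40 h, 37 C.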
# [17] = qHTS RealTime-Glo MT Cell Viability Assay in HepG2 cells - 32 hour (AID 1224877); also: nearly all actives have a fitted effect of over 55% in size
# Summary of the method: as §1
# [18] = A CellTox Green Cytotoxicity Assay to monitor cytotoxicity in HepG2 cells - 24 hour (AID 1224878); also: nearly all actives have a fitted effect of over 45% in size
# Summary of the method: as §5
# [19] = qHTS RealTime-Glo MT Cell Viability Assay in HEK293 cells - 40 hour (AID 1224874); conditions: RealTime-Glo luminescence; max response: active compounds read low; also: nearly all actives have a fitted effect of over 50% in size
# Summary of the method: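 Measured as luminescence from the same continuously cultured HEK293 wells at successive time points (0, 8, 16, 24, 32, 40 h) after compound addition. Reagent present from seeding; dosing at 5 h; incubation 37 C.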
# [20] = A CellTox Green Cytotoxicity Assay to monitor cytotoxicity in HepG2 cells - 40 hour (AID 1224879); also: nearly all actives have a fitted effect of over 40% in size
# Summary of the method: as §5
# Sequence of Thyrotropin receptor (Homo sapiens) (P16473 whole entry, looked up): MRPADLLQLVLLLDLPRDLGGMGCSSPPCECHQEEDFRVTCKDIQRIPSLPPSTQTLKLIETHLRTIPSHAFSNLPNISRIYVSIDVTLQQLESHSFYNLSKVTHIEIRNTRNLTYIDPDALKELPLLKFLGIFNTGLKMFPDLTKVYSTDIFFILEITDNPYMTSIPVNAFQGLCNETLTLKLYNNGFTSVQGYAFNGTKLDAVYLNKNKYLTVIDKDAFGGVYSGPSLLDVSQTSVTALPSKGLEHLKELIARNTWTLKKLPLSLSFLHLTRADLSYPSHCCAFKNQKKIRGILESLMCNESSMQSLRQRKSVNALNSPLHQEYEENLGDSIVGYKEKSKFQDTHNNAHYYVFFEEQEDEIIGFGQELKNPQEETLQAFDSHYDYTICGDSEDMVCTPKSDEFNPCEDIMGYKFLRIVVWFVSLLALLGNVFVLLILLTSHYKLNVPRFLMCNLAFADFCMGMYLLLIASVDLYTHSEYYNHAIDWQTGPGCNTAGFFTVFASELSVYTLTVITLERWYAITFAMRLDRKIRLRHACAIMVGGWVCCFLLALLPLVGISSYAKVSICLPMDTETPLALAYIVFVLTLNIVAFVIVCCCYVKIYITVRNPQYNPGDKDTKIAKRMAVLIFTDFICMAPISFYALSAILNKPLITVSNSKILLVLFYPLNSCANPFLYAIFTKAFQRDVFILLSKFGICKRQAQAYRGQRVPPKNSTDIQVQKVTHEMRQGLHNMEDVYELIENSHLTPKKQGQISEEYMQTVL
SMILES,Potency [1],Potency [2],Potency [3],outcome [4],Potency [5],Potency [6],"activity change, positive = activation [7]",Potency [8],Potency [9],Potency [10],Potency [11],Potency [12],Potency [13],Potency [14],Potency [15],Potency [16],Potency [17],Potency [18],max response [19] [%],Potency [20]
CO/N=C(/C(=O)OC)c1ccccc1COc1ccccc1C,inactive,inactive,inactive,inactive,2.84 µM (active),1.54 µM (active),-47.7%,inactive,inactive,inactive,inactive,inactive,inactive,inactive,inactive,inactive,inactive,inactive,–,–
O=C(NC(=O)c1c(F)cccc1F)Nc1ccc(OC(F)(F)C(F)OC(F)(F)F)c(Cl)c1 (configuration not stated),inactive,inactive,inactive,inactive,inactive,inactive,-11.9% [at 42.5 µM],inactive,inactive,inactive,inactive,inactive,inactive,inactive,inactive,inactive,–,inactive,-1.18,inactive
C=COC(C)=O,inactive,inactive,inactive,inactive,inactive,–,–,inactive,inactive,inactive,inactive,inactive,inactive,inactive,inactive,inactive,inactive,inactive,2.49,inactive
CNC(C)Cc1ccccc1OC (configuration not stated),inactive,inactive,inactive,inactive,inactive,–,–,inactive,inactive,inactive,inactive,inactive,inactive,inactive,inactive,–,inactive,inactive,1.99,inactive
Cc1ccc(N)cc1C,inactive,inactive,inactive,inactive,inactive,inactive,19.9% (active),inactive,inactive,inactive,inactive,inactive,inactive,inactive,inactive,inactive,inactive,inactive,13.4,–
CC(C)(CCl)C(=O)Cl,inactive,inactive,inactive,inactive,inactive,–,–,inactive,inactive,inactive,inactive,inactive,inactive,inactive,inactive,inactive,inactive,inactive,0.815,–
C=CC(=O)OC,inactive,inactive,inactive,inactive,inactive,–,–,inactive,inactive,inactive,inactive,inactive,inactive,inactive,inactive,inactive,inactive,inactive,0.596,inactive
O=C(O)COc1ccc(Cl)cc1,inactive,inactive,inactive,inactive,inactive,inactive,1.55%,inactive,inactive,inactive,inactive,inactive,inactive,inactive,inactive,inactive,inactive,inactive,0.692,inactive
O=S(=O)(Cl)c1ccccc1,inactive,inactive,inactive,inactive,inactive,–,–,inactive,inactive,inactive,inactive,inactive,inactive,inactive,inactive,inactive,inactive,inactive,11.8,–
Cc1ccc2ccccc2c1,inactive,inactive,inactive,inactive,inactive,inactive,-0.842%,inactive,inactive,inactive,–,inactive,inactive,inactive,inactive,inactive,inactive,inactive,0.388,inactive
Cl/C=C\Cl,inactive,inactive,inactive,inactive,inactive,–,–,inactive,inactive,inactive,inactive,inactive,inactive,inactive,inactive,inactive,inactive,inactive,0.558,inactive
CC(=O)NC1CCSC1=O (configuration not stated),inactive,inactive,inactive,inactive,inactive,inactive,1.16% [at 42.5 µM],inactive,inactive,inactive,inactive,inactive,inactive,inactive,inactive,inactive,inactive,inactive,-1.76,inactive
COC(=O)C(Cl)C(=O)OC,inactive,inactive,inactive,inactive,inactive,–,–,inactive,inactive,inactive,inactive,inactive,inactive,inactive,inactive,inactive,inactive,inactive,-20.1,inactive
CCC(Cl)CCl (configuration not stated),inactive,inactive,inactive,inactive,inactive,inactive,-1.76%,inactive,inactive,inactive,inactive,inactive,inactive,inactive,inactive,inactive,inactive,inactive,2.27,–
